Assay outcomes deposited in PubChem BioAssay by National Center for Advancing Translational Sciences (NCATS).
Coupling enz: counter-screen for Giardia aldolase inhibitors: coupling enzyme system; coupling enzyme system counterscreen, AmpLite Red fluorescence; activity change, negative = inhibition, % at 58.2 µM, hits read low; hit rate 0.67% among 290,000; AID 2472; in the data active = activity change below about -30%
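Counterscreen lacking aldolase: glyceraldehyde-3-phosphate coupling-enzyme reagent preincubated 10 min at RT with compound (at 57.5 uM final), then substrate/coupling system with AmpLite Red added; fluorescence read at 525/598 nm after 20 min RT.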
JMJD2E inh: inhibitors of human JMJD2E histone demethylase | B2RXH2 | Potency, µM (series often up to 57.1 µM), for inactives: at the top dose activity change, negative = inhibition, actives largely listed as inhibitors | JMJD2E catalytic domain, FDH-coupled NADH fluorescence (FDH is formaldehyde dehydrogenase) | hit rate 1.6% among 230,000 | AID 2147; active = well fitted inhibition curve with a large enough effect, not every such curve was filed as active; inconclusive = small, poorly fitted or top-dose-only effect, or another doubt; inactive = no such curve, though single readings can be large or run the other way;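 also: potency is read from the fitted curve at half-maximal effect; 0% = wells with enzyme and -100% = buffer wells without enzyme; nearly all actives have a fitted effect of over 50% in size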
Target sequence (B2RXH2 1-337 limits assumed): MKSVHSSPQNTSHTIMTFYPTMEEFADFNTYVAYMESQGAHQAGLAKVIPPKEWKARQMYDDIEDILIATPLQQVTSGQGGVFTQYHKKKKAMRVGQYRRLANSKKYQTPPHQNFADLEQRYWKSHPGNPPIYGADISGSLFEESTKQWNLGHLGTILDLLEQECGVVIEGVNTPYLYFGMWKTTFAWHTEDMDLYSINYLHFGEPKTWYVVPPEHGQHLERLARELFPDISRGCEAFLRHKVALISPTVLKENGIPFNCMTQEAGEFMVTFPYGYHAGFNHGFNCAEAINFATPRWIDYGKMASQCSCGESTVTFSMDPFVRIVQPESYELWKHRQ
Tau FP inhib: blocks human tau fibril formation measured by polarization; hit rate 0.39% among 280,000; Potency, µM (top dose mostly 57.7 µM), without a hit: top-dose activity, negative = inhibition, hits mostly inhibitors; K18 P301L tau heparin fibrillization, Alexa594 FP, 6 h; also: potency is read from the fitted curve at half-maximal effect; nearly all actives have a fitted effect of over 55% in size
Target sequence (P10636 561-689 P618L limits assumed): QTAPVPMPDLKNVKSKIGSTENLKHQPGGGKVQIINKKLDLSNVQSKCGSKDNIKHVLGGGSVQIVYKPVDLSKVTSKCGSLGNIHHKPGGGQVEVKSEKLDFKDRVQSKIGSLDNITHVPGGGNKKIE
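Quantitative HTS format: compounds meet 15 uM recombinant K18 P301L tau and Alexa 594-tau tracer in 100 mM sodium acetate pH 7; 20 uM heparin triggers fibrillization at 37 C over 6 hr; FP gives the signal.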
Tau fluor cs: counter-screen for tau fibril formation inhibitors. tau K18 P301L Alexa594 fluorescence, heparin fibrillization. Potency, µM (top dose mostly 57.7 µM), for inactives: at the top dose activity change, negative = decrease. hit rate 0.93% among 280,000. AID 1463; also: potency is read from the fitted curve at half-maximal effect; nearly all actives have a fitted effect of over 55% in size
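Human K18 P301L tau (15 uM unlabeled plus 0.24 uM Alexa 594-labeled, final) in 100 mM sodium acetate pH 7 was mixed with compound and 20 uM heparin and incubated 6 hr at 37 C.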
Tau fibril ThT: inhibitors of human tau fibril formation, thioflavin T binding; P10636; recombinant tau K18 P301L, heparin-induced fibrillization, ThT fluorescence; Potency, µM (highest dose often 57.4 µM), inactives show top-dose activity, negative = inhibition, actives largely listed as inhibitors; hit rate 2.1% among 270,000; also: potency is read from the fitted curve at half-maximal effect; nearly all actives have a fitted effect of over 55% in size
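Fibril formation assay: tau K18 P301L at 15 uM with trace Alexa 594 label, heparin inducer 20 uM, pH 7 sodium acetate buffer, 37 C for 6 hr; endpoint ThT signal.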
Sfp inh: blocks B. subtilis Sfp PPTase activity; Biochemical Sfp PPTase activity, qHTS; Q9F4F7; hit rate 3.5% among 310,000; Potency, µM, without a hit: largest response in the series, negative = inhibition, most hits filed as inhibitors;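 also: the enzyme is Sfp with the accession as filed and its product quenches rhodamine fluorescence; potency is read from the fitted curve at half-maximal effect; 0% = enzyme reaction without inhibitor and -100% = no enzyme wells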
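Sfp 15 nM + cpd, 15 min RT; start w/ rhodamine-CoA 5 uM, BHQ-2-YbbR 12.5 uM (final); 50 mM Hepes pH 7.6, 10 mM MgCl2, 0.01% NP-40, 0.01% BSA; read 525/598 nm at 0 and 30 min.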
* = called active by the depositor; ? = inconclusive; . = no result given; ! = not active in a repeat; [ ] = another dose, or the depositor's remark. A selection: hits, their analogues and other compounds. The true share with any hit is near 5.3%. Unless noted, calls follow the shape of the dose curve; as a rule, active = well fitted curve in the direction sought with a large enough effect; inconclusive = small, poorly fitted or top-dose-only effect, or another doubt; inactive = no such curve, though single readings can be large; an effect the other way counts as inactive or inconclusive. Unless noted, % is scaled to controls: 0 for no effect and ±100 for the full control effect.

SMILES	Coupling enz	JMJD2E inh	Tau FP inhib	Tau fluor cs	Tau fibril ThT	Sfp inh
CCOc1ccc(-c2ccc(/C=C3/C(=N)N4C(C)=CSC4=NC3=O)o2)c([N+](=O)[O-])c1	9.2	8.5%	14.1%	?	3.16µM*	-25.1%
CCOC(=O)N1CCN(C(=O)CCn2c(=O)[nH]c3ccsc3c2=O)CC1	3.4	5.3%	7.4%	2.4%	1.0%	13.7%
CC(C)=CCC/C(C)=C/Cc1c(O)ccc(C(=O)/C=C/c2ccc(O)cc2)c1O	-5.0	-2.9%	7.94µM*	4.47µM*[quencher]	20µM*	15.8%
Cc1cn(C2CC3OCC(NC(=O)C4CCCN4C(=O)OC(C)(C)C)C3O2)c(=O)[nH]c1=O (centres undefined)	2.0	.	.	.	.	25.5%
CCN1C(=O)/C(=C\c2ccc(-c3ccc([N+](=O)[O-])cc3OC)o2)SC1=Nc1cccc(C(=O)O)c1	0.4	-25.3%	-17.4%	?	14.1µM*	25.1µM*
CCN(CC)CCOC(c1ccccc1)c1ccc(C)cc1 (centres undefined)	2.9	-3.9%	2.6%	5.9%	1.3%	-3.1%
COC(=O)c1ccc(NS(=O)(=O)c2ccc3[nH]c(=O)oc3c2)cc1	11.0	.	.	.	.	6.6%
CN1c2ccsc2C(O)=C(C(=S)Nc2ccc(F)c(Cl)c2)S1(=O)=O	4.7	?	?	?	20µM*	50.1µM*
COC(=O)CCCCC1SCC2NC(=O)NC21O (centres undefined)	2.2	2.3%	5.3%	-8.6%	-11.3%	20.1%
O=C(Nc1ccc(Cl)c(-c2nc3ccccc3o2)c1)c1cccc2c(Cl)cccc12	.	.	-11.6%	-22.9%	-7.7%	.
CN=C1NN=C(c2cc(C)n(-c3ccc(Cl)cc3)c2C)CS1	-2.4	?	?	-11.6%	?	35.5µM*
CCOC(=O)C1CCCN(C(=O)CCS(=O)(=O)c2cc3c(cc2Cl)NC(=O)CO3)C1 (centres undefined)	.	.	-10.1%	-10.0%	7.3%	.
NNC(=S)NC1CCS(=O)(=O)C1 (centres undefined)	0.2	-25.6%	-2.9%	9.5%	.	8.91µM*
COc1ccc2nc(Nc3sc4c(c3C(N)=O)CCCC4)sc2c1	2.9	0.8%	1.7%	?	7.08µM*	44.7µM*
NC(=O)N/N=C/c1cn(-c2ccccc2)nc1-c1ccccc1	-1.5	-23.2%	-14.4%	-24.2%	4.0%	-23.5%
COc1ccc(C(=O)c2ccccc2)c2c(O)ccc(C(=O)c3ccccc3)c12	-0.5	-1.8%	9.1%	?	?	1.8%
Cc1ccc2c(c1)N(C(=O)N1CCC(C(=O)NC3CCCCCC3)CC1)CCO2	.	.	5.7%	?	-9.6%	.
CC/C(C)=N/Nc1nc(-c2cc3cccc(OC)c3oc2=O)cs1	1.1	-10.4%	-4.8%	?	17.8µM*	-28.4%
Cc1cccc(-c2noc(-c3ccc(N4CCN(C)CC4)c([N+](=O)[O-])c3)n2)c1	.	.	-8.9%	-21.9%	-0.7%	.
CC1CC=CC2C1C(=O)N(Cc1ccccc1)C2c1cccc([N+](=O)[O-])c1 (centres undefined)	3.3	.	.	.	.	-12.8%
CCN1C(=O)C2(C(C#N)=C(N)Oc3c2c(C)nn3-c2ccccc2)c2ccccc21 (centres undefined)	-44.9*	-14.7%	?	?	15.8µM*	0.0%
O=C(CC1Nc2cccc3cccc(c23)NC1=O)Nc1ccc(F)cc1 (centres undefined)	-25.9	-2.7%	6.9%	8.91µM*![quencher]	?	?
CCOC(=O)c1c(-c2ccc(C)o2)csc1N	-29.2	-5.7%	9.7%	-23.6%	?	?
O=C(CNC(=O)c1ccccc1)N=Nc1c(O)[nH]c2ccc(Br)cc12	0.7	.	.	.	.	17.0%
NC(=O)C1(N2CCCCC2)CCN(C(=S)Nc2ccc(S(N)(=O)=O)cc2)CC1	-18.5	-13.2%	-6.4%	-3.5%	-12.6%	3.98µM*
SMILES	Coupling enz	JMJD2E inh	Tau FP inhib	Tau fluor cs	Tau fibril ThT	Sfp inh
CC1=CC(=O)c2ccccc2C1=O	-32.6*!	-29.3%	?	7.08µM*[quencher]	5.01µM*	?
Cc1ccc(N=C2CSC(=O)N2)cc1	1.2	-0.7%	13.8%	8.8%	10.1%	12.2%
O=C(Cn1cncn1)N/N=C/c1ccccc1O	4.0	?	-0.9%	4.2%	.	18.4%
CCC1=C/C(=C/c2sc3ccccc3[n+]2CC)CC(C)(C)C1	-17.7	15.1%	-4.0%	-2.5%	4.5%	35.5µM*
CCOC(=O)C(C)CC(C)C(=O)N1CCOCCOCCN(C(=O)C(C)CC(C)C(=O)OCC)CCOCC1 (centres undefined)	1.9	1.2%	8.1%	0.1%	-3.5%	15.8%
O=C(Oc1ccccc1)N1CCC[C@@]2(CCN(c3ccccc3)C2)C1	-2.4	.	.	.	.	-2.4%
COc1ccc(-c2nc3cnccn3c2Nc2ccc(C)cc2)cc1	-0.7	?	4.3%	?	?	14.2%
COc1ccc(CNC(=O)Cc2c(C)c3c(cc(C)c4c(C)c(C)oc43)oc2=O)cc1	.	.	2.3%	0.1%	4.1%	.
COc1ccccc1NC(=S)N(Cc1ccco1)Cc1cc2cc(C)cc(C)c2[nH]c1=O	-0.8	-15.2%	-5.3%	-8.2%	5.8%	10.7%
CS(=O)(=O)N1CCc2cc(-c3csc(NCC4CCCO4)n3)ccc21 (centres undefined)	-10.8	-19.2%	?	-22.0%	?	50.1µM*
CN1CCN(c2ncc3nc(-c4cc(F)cc(F)c4)c(=O)n(CCc4ccccc4)c3n2)CC1	6.9	.	.	.	.	-4.8%
CCOC(=O)C1=C(C)OC(N)=C(C#N)C1c1cc(OC)c2c(c1)OCO2 (centres undefined)	0.0	-9.9%	-0.2%	-9.1%	-15.8%	0.9%
C=CC1=C2C=C(C3CC3)N(CCOC)C=C2C(=O)C(C)(OC(=O)c2ccco2)C1=O (centres undefined)	-29.1	-23.4%[11.4 µM]	-10.8%[11.6 µM]	-7.6%[11.6 µM]	-6.1%[11.5 µM]	0.4%
CC1=NOC(=O)/C1=C/c1ccc(O)c(Cl)c1	1.4	.	.	.	.	-34.7%
Cc1ccc(-c2nn(-c3ccccc3)cc2CNCc2ccccc2)cc1	0.9	-28.9%	-12.0%	-29.8%	?	17.8µM*
CC(=O)/C(=C\c1ccccc1)CC(=O)O	-0.4	-11.5%	-2.9%	-7.1%	-4.0%	23.2%
Cc1cc(N/N=C/c2ccc(O)c(C)c2O)nc(-c2ccccc2O)n1	-0.6	25.1µM*	?	7.94µM*[quencher]	?	-9.7%
O=C(C[n+]1ccc(CCSc2ccc(F)cc2)cc1)c1ccccc1	-9.5	?	?	-13.9%	28.2µM*	50.1µM*
S=C(Nc1ccc(Nc2ccccc2)cc1)NC1CCCCCC1	-0.3	-5.0%	9.4%	10µM*[quencher]	-16.4%	?
O=C(Cn1cc(S(=O)(=O)Cc2ccc([N+](=O)[O-])cc2)c2ccccc21)N1CCOCC1	.	.	.	.	.	39.8µM*
COc1ccc2oc(=O)c(C(=O)OCc3ccccc3)cc2c1	0.1	.	.	.	.	50.1µM*
COc1cc(C(=S)N2CCN(C(c3ccccc3)c3ccccc3)CC2)cc(OC)c1O	-2.6	.	.	.	.	15.8µM*
